In PubChem BioAssay:
Active and inactive are the calls of the source. Unless noted, no rule for the calls is given here.

How the values were obtained:
[1] = system: XIP peptide (Xip251-270) binding; test: small-molecule binders of XIP peptide, primary screen, biochemical, small-molecule microarray, fluorescence 635/667 nm, 0.1 µg/mL protein (AID 1182); conditions: fluorescent protein binding, 635 nm, higher = more signal, called active from +8 up or from −8 down
XIP peptide (Xip251-270) = test: small-molecule binders of XIP peptide, primary screen, biochemical, small-molecule microarray, fluorescence 635/667 nm, 0.5 µg/mL protein (AID 1183); conditions: small-molecule microarray binding, fluorescence 635 nm; higher = more signal
[2] = Plasmodium falciparum growth inhibition, primary screen, strain 3D7, DAPI fluorescence, 100 nL (AID 1184);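 also: parasites grown inside human red blood cells in medium with human serum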; conditions: P. falciparum 3D7 growth, 3 d, higher = more signal
[3] = biological target: Homeobox protein Hox-A13 (Mus musculus) (UniProt Q62424); test: inhibitors of HoxA13-DNA binding, primary screen, biochemical, fluorescence polarization, labeled oligonucleotide (AID 1185); conditions: 15 min, higher = more signal, called active from +8 up or from −8 down
[4] = inhibitors of hydroxyurea-induced Chk1 phosphorylation, primary screen, imaging, HeLa, phospho-Chk1 antibody, percent positive cells (AID 1186); conditions: hydroxyurea-induced phospho-Chk1 immunofluorescence imaging, higher = more signal
[5] = inhibitors of hydroxyurea-induced Chk1 phosphorylation, primary screen, imaging, HeLa, phospho-Chk1 nuclear intensity (AID 1187); conditions: hydroxyurea-induced phospho-Chk1 immunofluorescence imaging, higher = more signal

Sequence of Homeobox protein Hox-A13 (Mus musculus) (Q62424 whole entry, looked up): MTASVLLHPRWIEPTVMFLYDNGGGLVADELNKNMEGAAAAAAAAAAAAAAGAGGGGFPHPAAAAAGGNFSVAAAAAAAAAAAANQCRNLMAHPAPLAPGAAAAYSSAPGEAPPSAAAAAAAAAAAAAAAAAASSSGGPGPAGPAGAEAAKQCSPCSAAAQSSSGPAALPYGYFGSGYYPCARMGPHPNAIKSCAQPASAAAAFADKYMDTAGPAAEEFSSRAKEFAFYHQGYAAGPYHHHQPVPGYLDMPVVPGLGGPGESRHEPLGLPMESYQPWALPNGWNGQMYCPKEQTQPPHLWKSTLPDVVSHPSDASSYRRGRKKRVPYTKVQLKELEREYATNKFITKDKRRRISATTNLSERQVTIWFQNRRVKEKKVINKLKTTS

Structure (SMILES)	composite z-score [1]	composite z-score (XIP peptide (Xip251-270))	z-score [2]	z-score [3]	z-score [4]	z-score [5]
O=C1O[C@@H](c2ccccc2)[C@@H](c2ccccc2)N2[C@@H](c3ccccc3OCCO)[C@]3(C(=O)Nc4ccc(C#CCCO)cc43)[C@@H](C(=O)N3CCCCCCC3)[C@H]12	8.49 (active)	1.02	-2.23	3.66 (inactive)	-0.333 (inactive)	-0.462 (inactive)
COc1ccc(CN(C2=CC[C@@]3(C(N)=O)C(=O)C(Cl)=C(Cl)C(=O)[C@@]3(C#N)C2)S(=O)(=O)c2ccc(Br)cc2)cc1	0.68 (inactive)	0.923	0.435	-6.44 (inactive)	-0.207 (inactive)	-0.179 (inactive)
[N-]=[N+]=Nc1ccccc1[C@H]1OC(c2ccc(OCCCO)cc2)=N[C@@]1(Cc1ccccc1)C(=O)N1CCCCC1	0.391 (inactive)	0.664	-1.95	-2.71 (inactive)	-0.549 (inactive)	-0.463 (inactive)
C=C[C@@H](COC(C)=O)N(C(=O)OC(C)(C)C)S(=O)(=O)c1ccc(Br)cc1	0.805 (inactive)	0.546	0.573	-2.35 (inactive)	-0.506 (inactive)	-0.474 (inactive)
CC(C)N1C(=O)c2ccccc2[C@@H](C(=O)NC2CC2)[C@@H]1c1ccc(CO)cc1	0.11 (inactive)	0.461	0.314	-2.99 (inactive)	-0.0392 (inactive)	-0.0337 (inactive)
COc1ccc([Si](C)(C)[C@@H]2[C@@H](CCO)O[C@]3(C(=O)N(Cc4ccc(N5CCCCC5=O)cc4)c4ccccc43)[C@H]2C)cc1	2.99 (inactive)	0.769	-2.69	-5.03 (inactive)	-0.913 (inactive)	0.261 (inactive)
N#Cc1ccc(C(O)C2C=CC3C(=O)N(c4ccccc4)C(=O)C3N2Nc2ccccc2)cc1 (centres undefined)	0.294 (inactive)	0.108	-0.605	-1.94 (inactive)	-0.18 (inactive)	-0.383 (inactive)
COC(=O)c1ccc([C@H](NC(=O)c2ccco2)[C@]2(C)C[C@H]2C2CCCCC2)cc1	-0.235 (inactive)	-0.727	-0.414	-2.66 (inactive)	0.089 (inactive)	-0.229 (inactive)
Cn1cccc1C(O)C1C=CC2C(=O)NC(=O)C2N1Nc1ccc(Cl)cc1Cl (centres undefined)	0.789 (inactive)	0.768	-0.152	-3.92 (inactive)	0.702 (inactive)	0.532 (inactive)
CN1C(=O)C2C=CC(C(O)c3ccccn3)N(N(c3ccccc3)c3ccccc3)C2C1=O (centres undefined)	-0.365 (inactive)	0.891	-0.215	-8.63 (active)	0.46 (inactive)	-0.024 (inactive)
C=CCC(OC(C)=O)[C@@H]1[C@@H](N(Cc2ccc(-c3ccccc3)cc2)C(=O)Cc2ccc(F)cc2)c2cc(OCCCO)ccc2N1C(=O)Cc1ccc(OC)cc1 (some centres undefined)	0.0187 (inactive)	-0.308	-0.939	-2.3 (inactive)	-0.245 (inactive)	-0.23 (inactive)
C=CCC(OC(C)=O)[C@@H]1[C@@H](N(Cc2cc3ccccc3o2)C(=O)c2ccc(C)cc2)c2cc(OCCCO)ccc2N1C(=O)Cc1ccc(OC)cc1 (some centres undefined)	-0.23 (inactive)	0.0544	-0.901	-2.07 (inactive)	-0.0554 (inactive)	-0.601 (inactive)
CN(C)c1ccc(C(O)C2C=CC3C(=O)N(c4ccccc4)C(=O)C3N2Nc2ccc([N+](=O)[O-])cc2)cc1 (centres undefined)	-0.0383 (inactive)	0.648	-0.704	-5.57 (inactive)	0.55 (inactive)	-0.576 (inactive)
COC(=O)[C@@]1(Cc2ccc(F)cc2)[C@H]2c3cc(C(=O)N(C)C)n(CCc4ccc(O)c(OC)c4)c3C[C@H]2CN1C(=O)c1ccccc1	-0.327 (inactive)	-0.277	0.845	-0.562 (inactive)	-0.47 (inactive)	-0.964 (inactive)
